What is called inhibition is the change of the read-out against control, counted positive when it falls.

Active and inactive are the calls of the source.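 Rule for the calls, unless noted: active = superoxide response below 65% of plate, a cut near 3 SD across the whole screen; inactive = the rest.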

Assay [1] in a line: inhibitors of CD8+ T cell-vesicle binding, pilot screen, LFA-1/ICAM-1 modulator project, MLPCN validation set, flow cytometry (AID 2523;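 active = response below a set limit, under 55% cells CD8-positive and vesicle-bound, and CD8 cells' 90th-percentile brightness under 279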;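 for vesicle binding response: mean PE anti-B7-1 fluorescence of CD8+ cells relative to row control; 100% = QL9-loaded vesicles with DMSO vehicle in the same plate row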). The conditions noted are these: 2C mouse CD8+ T cells, at 7 µM, stronger effect = lower value; double positive events: measured here: CD8+/vesicle+ event percentage.
The target in assay [2] is Integrin beta-1 (Homo sapiens) + Integrin alpha-4 (Homo sapiens) (UniProt P13612+P05556). Put plainly: inhibition of HUTS-21 binding to VLA-4, pilot screen, VLA-4 allosteric modulator project, U937 cells, HUTS-21 mAb, flow cytometry, validation set (AID 2674;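 active = inhibition above 50%, about 3 SD of the validation set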;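 note: antibody binding induced by the VLA-4 ligand LDV present at three times its Kd; 0% = LDV ligand with antibody and no compound and 100% = antibody without LDV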). The conditions noted are these: HUTS-21 LIBS mAb binding, at 6.7 µM, stronger effect = higher value, binding induced by LDV ligand. A general note: A flow cytometer gives signals particle by particle.
Integrin beta-1 (Homo sapiens) + Integrin alpha-4 (Homo sapiens), sequence (P05556 whole entry, looked up): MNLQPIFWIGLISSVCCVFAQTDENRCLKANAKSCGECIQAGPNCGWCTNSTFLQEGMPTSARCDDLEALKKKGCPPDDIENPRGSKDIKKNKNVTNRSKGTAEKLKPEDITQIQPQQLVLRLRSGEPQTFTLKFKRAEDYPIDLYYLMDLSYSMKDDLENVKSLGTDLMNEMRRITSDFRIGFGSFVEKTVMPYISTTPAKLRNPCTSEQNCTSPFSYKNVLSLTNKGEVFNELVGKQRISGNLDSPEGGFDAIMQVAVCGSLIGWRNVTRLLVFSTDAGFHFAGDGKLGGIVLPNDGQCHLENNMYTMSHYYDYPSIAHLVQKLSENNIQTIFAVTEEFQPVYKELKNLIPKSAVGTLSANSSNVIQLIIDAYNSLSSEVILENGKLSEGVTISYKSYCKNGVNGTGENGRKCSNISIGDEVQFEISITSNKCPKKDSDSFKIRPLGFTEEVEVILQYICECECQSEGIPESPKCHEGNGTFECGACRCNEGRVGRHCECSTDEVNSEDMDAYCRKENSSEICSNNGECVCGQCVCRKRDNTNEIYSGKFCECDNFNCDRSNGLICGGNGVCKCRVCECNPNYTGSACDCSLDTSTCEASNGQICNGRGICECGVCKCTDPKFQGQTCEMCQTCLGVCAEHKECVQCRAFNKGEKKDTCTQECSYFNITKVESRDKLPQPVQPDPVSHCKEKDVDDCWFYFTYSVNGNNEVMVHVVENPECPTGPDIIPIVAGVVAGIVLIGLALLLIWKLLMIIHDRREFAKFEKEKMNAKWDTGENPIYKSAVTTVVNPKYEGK
Integrin beta-1 (Homo sapiens) + Integrin alpha-4 (Homo sapiens), sequence (P13612 whole entry, looked up): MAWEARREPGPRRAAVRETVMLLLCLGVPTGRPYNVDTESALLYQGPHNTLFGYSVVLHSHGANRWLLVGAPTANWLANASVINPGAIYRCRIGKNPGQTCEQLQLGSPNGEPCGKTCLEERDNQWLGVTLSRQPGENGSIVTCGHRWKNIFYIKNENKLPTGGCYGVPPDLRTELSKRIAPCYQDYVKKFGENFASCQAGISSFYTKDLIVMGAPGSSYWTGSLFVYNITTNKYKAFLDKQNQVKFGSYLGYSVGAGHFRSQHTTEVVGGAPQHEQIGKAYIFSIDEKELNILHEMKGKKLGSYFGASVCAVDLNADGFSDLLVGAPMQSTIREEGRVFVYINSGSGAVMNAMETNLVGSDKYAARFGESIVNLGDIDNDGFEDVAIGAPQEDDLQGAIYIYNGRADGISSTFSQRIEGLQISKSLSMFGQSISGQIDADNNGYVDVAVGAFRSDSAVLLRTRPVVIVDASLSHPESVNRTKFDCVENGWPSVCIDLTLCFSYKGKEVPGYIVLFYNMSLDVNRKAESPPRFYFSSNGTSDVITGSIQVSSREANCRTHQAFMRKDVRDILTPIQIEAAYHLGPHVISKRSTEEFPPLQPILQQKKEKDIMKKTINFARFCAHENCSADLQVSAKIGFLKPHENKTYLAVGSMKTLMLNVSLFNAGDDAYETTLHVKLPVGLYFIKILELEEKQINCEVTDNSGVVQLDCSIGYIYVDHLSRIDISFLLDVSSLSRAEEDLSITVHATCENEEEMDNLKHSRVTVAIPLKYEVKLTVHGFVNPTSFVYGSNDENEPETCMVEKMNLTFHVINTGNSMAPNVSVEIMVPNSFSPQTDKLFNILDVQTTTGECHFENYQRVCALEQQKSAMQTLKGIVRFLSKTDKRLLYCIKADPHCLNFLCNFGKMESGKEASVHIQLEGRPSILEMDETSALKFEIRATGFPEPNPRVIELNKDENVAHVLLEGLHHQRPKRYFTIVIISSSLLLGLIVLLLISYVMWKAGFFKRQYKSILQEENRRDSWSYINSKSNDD

Assay [3] is described as follows: superoxide lowering in aged yeast cells, pilot screen, validation compound set (AID 2706).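 Note: yeast exposed to compound for one week at 30 degrees C before staining; 100% = mean of all compound wells on the same plate.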 The conditions noted are these: S. cerevisiae aging, superoxide DHE fluorescence; at 10 µM, stronger effect = lower value.
Assay [4] addresses Beta-adrenergic receptor kinase 1 (Homo sapiens) (UniProt P25098). Put plainly: GRK2 binders displacing RNA aptamer, biochemical, validation, human GRK2, bead flow cytometry (AID 488806;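 active = aptamer binding inhibition above 30%, about 3 SD of noise from non-fluorescent compounds; inactive = inhibition at or below 30%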). The conditions noted are these: bead-bound GRK2, FAM-aptamer displacement, at 10 µM, stronger effect = higher value.
Assay [5] concerns the target Beta-2 adrenergic receptor (Homo sapiens) (UniProt P07550). The experiment in a line: beta2AR agonists driving receptor internalization, pilot screen, cell-based, FAP fluorogen, flow cytometry, validation set (AID 504459;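 active = percent response above 42, roughly 3 SD of non-fluorescent test compounds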;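 note: agonist-driven loss of surface beta2AR via internalization measured by FAP dye flow cytometry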). The note with it: Am2.2-beta2AR cells, FAP surface receptor flow cytometry; at 10 µM; stronger effect = higher value.
In assay [6] the target is AP-2 complex subunit beta (Homo sapiens) (UniProt P63010). The experiment in a line: inhibitors of arrestin peptide binding to AP2, pilot screen, biochemical, validation set, GST-AP2 beads, flow cytometry (AID 504541;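 active = inhibition above 54%, about 3 SD of non-fluorescent compounds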;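 note: AP2 carries R879A mutation and is captured from E. coli lysate; bead-bound FITC arrestin peptide fluorescence measuring arrestin peptide binding to AP2; 0% = DMSO wells and 100% = excess unlabeled arrestin peptide control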). The note with it: FITC arrestin peptide, at 10 µM, stronger effect = higher value, AP2 beta2 appendage fragment, R879A mutant.
AP-2 complex subunit beta (Homo sapiens), sequence (P63010 whole entry, looked up, the tested form may be a part, one chain of several): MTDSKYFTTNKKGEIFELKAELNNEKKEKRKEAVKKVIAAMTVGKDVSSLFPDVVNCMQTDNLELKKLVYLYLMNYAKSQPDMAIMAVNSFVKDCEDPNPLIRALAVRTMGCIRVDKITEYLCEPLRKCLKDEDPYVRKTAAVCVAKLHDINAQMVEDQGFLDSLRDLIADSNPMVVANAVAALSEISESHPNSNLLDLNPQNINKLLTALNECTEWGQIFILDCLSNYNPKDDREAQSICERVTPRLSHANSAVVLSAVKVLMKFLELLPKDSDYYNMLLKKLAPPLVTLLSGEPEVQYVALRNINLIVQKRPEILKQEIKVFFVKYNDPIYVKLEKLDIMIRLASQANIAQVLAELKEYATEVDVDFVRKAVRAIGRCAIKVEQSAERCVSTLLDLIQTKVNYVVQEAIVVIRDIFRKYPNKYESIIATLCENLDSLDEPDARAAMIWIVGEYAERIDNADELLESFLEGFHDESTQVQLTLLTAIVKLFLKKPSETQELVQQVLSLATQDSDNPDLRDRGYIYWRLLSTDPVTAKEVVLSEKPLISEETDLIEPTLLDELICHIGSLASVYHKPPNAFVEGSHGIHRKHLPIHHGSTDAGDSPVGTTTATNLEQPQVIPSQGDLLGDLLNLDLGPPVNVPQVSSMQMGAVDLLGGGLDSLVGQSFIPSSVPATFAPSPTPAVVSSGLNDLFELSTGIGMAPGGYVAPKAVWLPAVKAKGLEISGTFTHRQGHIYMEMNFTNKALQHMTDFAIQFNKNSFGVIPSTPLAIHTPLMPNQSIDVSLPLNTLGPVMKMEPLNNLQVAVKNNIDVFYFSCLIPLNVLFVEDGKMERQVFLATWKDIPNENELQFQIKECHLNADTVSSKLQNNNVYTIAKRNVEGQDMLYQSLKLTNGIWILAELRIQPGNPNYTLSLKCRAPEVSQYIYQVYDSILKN
The nature of assay [7]: yeast V-ATPase proton transport modulators, S. cerevisiae, pHLuorin, HTS validation (AID 504600; in the data active = response above about 15%;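 note: plate controls were DMSO for no effect and reference compound for full effect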). The note with it: S. cerevisiae pHLuorin cytosolic pH, at 10 µM, stronger effect = higher value.
Assay [8] concerns anti-desmoglein-3 scFv antibody binding to human DSG3. Put plainly: inhibitors of anti-DSG3 scFv binding to DSG3, pilot screen, biochemical, validation compound set, bead-based, flow cytometry (AID 588368;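 active = binding below the plate cutoff, the plate median minus 3 SD, with a reading above zero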;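 note: signal is the median channel fluorescence of bead-bound GFP antibody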). The note with it: Protein G beads, DSG3-Fc, scFv-GFP binding, at 10 µM, stronger effect = lower value.
A short description of assay [9]: inhibitors of fungal efflux pumps CDR1, CDR2, MDR1, pilot screen, validation compound set, multiplex, phenotypic (AID 588506;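 active = efflux inhibition above 0.42, the validation set average plus 4 SD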;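 note: Nile Red retained in cells so higher fluorescence means more efflux inhibition; 0 = negative control wells and 1 = enniatin B 25 µM full block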). The conditions noted are these: S. cerevisiae pump-expressing triplex, Nile Red efflux flow cytometry; at 10 µM; stronger effect = higher value; the pumps come from Candida albicans.
For assay [10], the target named is ATP-binding cassette sub-family B member 6 (Homo sapiens) (UniProt Q9NP58). The experiment in a line: ABCB6 transporter inhibitors, pilot screen, K562-ABCB6 cells, flow cytometry, validation set (AID 588550;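 active = inhibition above the screen-wide mean plus 3 SD, about 51%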;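 note: 0% = DMSO wells and 100% = benzethonium chloride 70 µM positive control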). The note with it: K562-ABCB6 porphyrin accumulation, 1 h, at 10 µM, stronger effect = higher value.
ATP-binding cassette sub-family B member 6 (Homo sapiens), sequence (Q9NP58 whole entry, looked up): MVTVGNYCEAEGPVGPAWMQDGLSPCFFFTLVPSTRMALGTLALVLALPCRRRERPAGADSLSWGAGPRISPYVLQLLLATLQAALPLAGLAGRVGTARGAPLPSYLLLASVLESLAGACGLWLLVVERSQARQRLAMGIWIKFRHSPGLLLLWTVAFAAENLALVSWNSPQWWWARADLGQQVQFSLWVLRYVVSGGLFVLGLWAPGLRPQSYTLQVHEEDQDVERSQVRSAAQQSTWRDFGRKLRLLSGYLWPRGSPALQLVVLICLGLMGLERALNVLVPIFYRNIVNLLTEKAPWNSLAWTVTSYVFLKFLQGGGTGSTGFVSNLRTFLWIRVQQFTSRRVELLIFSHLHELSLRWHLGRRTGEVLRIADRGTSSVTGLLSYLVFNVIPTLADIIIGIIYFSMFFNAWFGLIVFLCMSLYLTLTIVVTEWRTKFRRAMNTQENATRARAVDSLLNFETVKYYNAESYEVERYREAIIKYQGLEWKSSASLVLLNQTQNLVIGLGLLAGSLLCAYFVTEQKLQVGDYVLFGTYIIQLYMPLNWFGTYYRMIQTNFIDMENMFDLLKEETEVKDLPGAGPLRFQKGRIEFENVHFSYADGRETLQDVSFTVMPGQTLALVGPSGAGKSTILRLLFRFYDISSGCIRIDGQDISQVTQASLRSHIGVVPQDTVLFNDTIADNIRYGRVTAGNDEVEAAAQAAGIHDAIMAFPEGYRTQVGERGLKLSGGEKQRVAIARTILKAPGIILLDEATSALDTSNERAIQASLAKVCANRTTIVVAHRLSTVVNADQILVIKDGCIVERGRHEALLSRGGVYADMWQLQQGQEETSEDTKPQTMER
The nature of assay [11]: promoters of myeloid differentiation in arrested cells, primary screen, cell-based, GFP/MAC1 double positive, flow cytometry, validation set (AID 588685;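 active = differentiation response of at least 50%, scaled between solvent and reference control, from cells with both markers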;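 note: compound exposure lasts four days before antibody staining and flow analysis; 0% = DMSO wells and 100% = 5 µM fulvestrant positive control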). The note with it: ER-HoxA9 marrow cells, stronger effect = higher value, normalized: vehicle 0, fulvestrant 100.

Beta-adrenergic receptor kinase 1 (Homo sapiens), sequence (P25098 whole entry, looked up): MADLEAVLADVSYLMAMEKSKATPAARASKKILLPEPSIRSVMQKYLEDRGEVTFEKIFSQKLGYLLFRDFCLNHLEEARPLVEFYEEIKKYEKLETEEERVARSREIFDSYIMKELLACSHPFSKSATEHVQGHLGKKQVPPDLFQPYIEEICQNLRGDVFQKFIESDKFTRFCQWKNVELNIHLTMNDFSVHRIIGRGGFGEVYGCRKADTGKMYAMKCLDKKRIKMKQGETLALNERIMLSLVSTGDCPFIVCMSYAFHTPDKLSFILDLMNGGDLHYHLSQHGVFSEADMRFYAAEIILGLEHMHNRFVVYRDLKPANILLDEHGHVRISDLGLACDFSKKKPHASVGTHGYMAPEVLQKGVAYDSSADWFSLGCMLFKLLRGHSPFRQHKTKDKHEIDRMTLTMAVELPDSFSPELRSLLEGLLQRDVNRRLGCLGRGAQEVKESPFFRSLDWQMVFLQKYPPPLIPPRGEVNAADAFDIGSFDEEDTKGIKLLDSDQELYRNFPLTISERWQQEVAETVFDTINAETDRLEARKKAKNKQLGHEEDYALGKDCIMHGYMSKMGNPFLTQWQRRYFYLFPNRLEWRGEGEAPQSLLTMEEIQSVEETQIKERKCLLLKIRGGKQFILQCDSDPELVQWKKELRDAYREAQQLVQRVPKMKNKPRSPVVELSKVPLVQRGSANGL
Beta-2 adrenergic receptor (Homo sapiens), sequence (P07550 whole entry, looked up): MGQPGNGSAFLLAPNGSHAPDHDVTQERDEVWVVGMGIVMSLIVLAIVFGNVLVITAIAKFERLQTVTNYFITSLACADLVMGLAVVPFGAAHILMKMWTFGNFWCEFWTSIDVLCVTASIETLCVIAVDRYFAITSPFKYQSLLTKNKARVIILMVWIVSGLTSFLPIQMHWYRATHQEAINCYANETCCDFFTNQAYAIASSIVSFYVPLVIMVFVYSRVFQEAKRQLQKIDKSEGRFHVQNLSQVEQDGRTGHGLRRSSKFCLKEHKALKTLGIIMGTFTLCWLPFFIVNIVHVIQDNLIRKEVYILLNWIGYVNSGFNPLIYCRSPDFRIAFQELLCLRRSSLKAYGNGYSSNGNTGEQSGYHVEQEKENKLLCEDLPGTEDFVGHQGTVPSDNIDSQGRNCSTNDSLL

Compound `O=c1cc(-c2ccc3c(c2)OCCO3)oc2ccc(Cl)cc12` came in with a double positive events in [1] of 59%. In assay [1], the vesicle binding response was 102% (inactive). The inhibition was 2.93% (inactive) in [2], -6.8% (inactive) in [6] and 27% (inactive) in assay [10]. In addition, the superoxide response (% of plate) in [3] is 98.9% (inactive). Besides, the aptamer binding inhibition in [4] is -1% (inactive). Besides, the response was -2.34% (inactive) in assay [5] and 51.3% (active) in [7]. Moreover, in assay [8], the binding (% of control) was 74.9% (active). In assay [9], the efflux inhibition (fraction of control) is 0.08 (inactive). In addition, the differentiation response in assay [11] is -6.03% (inactive).

The compound `C#CCN(C)CCCOc1ccc(Cl)cc1Cl` returned a double positive events in assay [1] of 56.3%. In addition, in assay [1], the vesicle binding response is 64.3% (inactive). The inhibition in assay [2] was -7.12% (inactive); in [6] it was -2.33% (inactive); in assay [10], 12% (inactive). Also, the superoxide response (% of plate) in assay [3] was 96.4% (inactive). Moreover, the aptamer binding inhibition in [4] was 0% (inactive). The response was -6.11% (inactive) in assay [5] and 1.85% (inactive) in assay [7]. For the same compound, the binding (% of control) in assay [8] was 96.3% (inactive). Moreover, the efflux inhibition (fraction of control) in [9] was 0.3 (inactive). In addition, the differentiation response in assay [11] was -1.64% (inactive).

Consider `CN1CCN(CCCN2c3ccccc3Sc3ccc(C(F)(F)F)cc32)CC1`, for which the double positive events in assay [1] is 64.7%. Moreover, in assay [1], the vesicle binding response is 215% (inactive). Moreover, the inhibition was 57.6% (active) in assay [2], 1.45% (inactive) in assay [6] and 8% (inactive) in [10]. In assay [3], the superoxide response (% of plate) is 80.3% (inactive). In assay [4], the aptamer binding inhibition was -2% (inactive). For the same compound, the response in assay [5] was 23.7% (inactive); in assay [7], 24.5% (active). In addition, the binding (% of control) in [8] is 109% (inactive). Also, in [9], the efflux inhibition (fraction of control) was 0 (inactive). The differentiation response in assay [11] was 7.82% (inactive).

As to `CCCCC[C@H](O)/C=C/[C@@H]1[C@@H](C/C=C\CCCC(=O)O)[C@@H](O)C[C@H]1O`, the double positive events in assay [1] was 60.4%. For the same compound, the vesicle binding response in assay [1] was 106% (inactive). Moreover, the inhibition is -49.3% (inactive) in [2], -12.4% (inactive) in [6] and 1% (inactive) in assay [10]. Further, the superoxide response (% of plate) in assay [3] was 96.5% (inactive). In assay [4], the aptamer binding inhibition is 1% (inactive). The response in assay [5] is -3.9% (inactive); in assay [7] it was -1.19% (inactive). The binding (% of control) in assay [8] was 98.8% (inactive). In addition, the efflux inhibition (fraction of control) in assay [9] was 0.045 (inactive). In addition, the differentiation response in assay [11] is -11.9% (inactive).

In turn, `COc1cc(NC(=O)N[C@@H](Cc2ccccc2)C(=O)O)cc(OC)c1` registered a double positive events in assay [1] of 62.8%. Further, the vesicle binding response in assay [1] was 221% (inactive). The inhibition in [2] was 9.1% (inactive); in assay [6], -3.53% (inactive); in assay [10], 2% (inactive). In addition, the superoxide response (% of plate) in assay [3] was 106% (inactive). Moreover, the aptamer binding inhibition in assay [4] was 3% (inactive). Besides, the response in [5] is -10.8% (inactive); in assay [7] it was 22.2% (active). For the same compound, in assay [8], the binding (% of control) is 105% (inactive). In addition, in assay [9], the efflux inhibition (fraction of control) was -0.09 (inactive). Further, the differentiation response in [11] was 0.92% (inactive).

`COc1ccc(C(=O)OCc2cc3cccc(C)c3[nH]c2=O)cc1` came in with a double positive events in assay [1] of 49.3%. The vesicle binding response in [1] was 163% (inactive). The inhibition is 5.36% (inactive) in assay [2], 8.12% (inactive) in assay [6] and 8% (inactive) in [10]. In addition, in assay [3], the superoxide response (% of plate) was 112% (inactive). Moreover, in assay [4], the aptamer binding inhibition was 0% (inactive). The response in assay [7] is -29% (inactive). The binding (% of control) in assay [8] was 96.4% (inactive). The efflux inhibition (fraction of control) in [9] is 0.06 (inactive). The differentiation response in assay [11] was -29.3% (inactive).

For `CC(=O)OCC(OC(C)=O)C(OC(C)=O)C(OC(C)=O)C(=O)Nc1cccc(C)c1` (stereo not given), in assay [1], the double positive events is 59.9%. For the same compound, the vesicle binding response in assay [1] was 153% (inactive). In addition, the inhibition in assay [2] was -4.52% (inactive); in assay [6], -4.4% (inactive); in assay [10], 2% (inactive). Moreover, in assay [3], the superoxide response (% of plate) is 110% (inactive). The aptamer binding inhibition in assay [4] is 3% (inactive). Further, the figures for the response in [5] and in [7] were 4.29% (inactive) and 1.1% (inactive), respectively. Also, the binding (% of control) in assay [8] is 97% (inactive). Also, the efflux inhibition (fraction of control) in assay [9] was -0.1 (inactive). For the same compound, in assay [11], the differentiation response is -10.4% (inactive).

`O=c1ccc2ccccc2o1` gave a double positive events in assay [1] of 62.3%. Moreover, the vesicle binding response in assay [1] is 162% (inactive). The values for the inhibition in [2], in [6] and in assay [10] were -3.77% (inactive), 1.88% (inactive) and -8% (inactive), respectively. Moreover, the superoxide response (% of plate) in assay [3] was 95.1% (inactive). In [4], the aptamer binding inhibition was -7% (inactive). For the same compound, the response in [5] was 0.92% (inactive); in [7] it was -9% (inactive). Besides, in assay [8], the binding (% of control) was 103% (inactive). Besides, the efflux inhibition (fraction of control) in assay [9] is -0.02 (inactive). The differentiation response in [11] is 2.74% (inactive).

In the case of `C[C@]12CCC(=O)C=C1CC[C@@H]1[C@@H]2CC[C@@]2(C)[C@H]1CC[C@]2(O)C(=O)CO`, the double positive events in assay [1] was 54.2%. The vesicle binding response in assay [1] is 143% (inactive). The inhibition in assay [2] is 5.36% (inactive); in assay [6] it was -3.62% (inactive); in [10], 4% (inactive). In [3], the superoxide response (% of plate) is 96.8% (inactive). Also, in [4], the aptamer binding inhibition was 4% (inactive). Besides, the response in assay [7] is 1.37% (inactive). Moreover, the binding (% of control) in assay [8] was 96.2% (inactive). For the same compound, in assay [9], the efflux inhibition (fraction of control) was -0.31 (inactive). Moreover, in [11], the differentiation response is -3.43% (inactive).

In turn, `C(=C/c1nccc2c1[nH]c1ccccc12)/c1ccc2c(c1)OCO2` had a double positive events in [1] of 58.5%. Besides, the vesicle binding response in assay [1] was 170% (inactive). In addition, the inhibition in assay [2] was -239% (inactive); in assay [6], 23.3% (inactive); in assay [10], 8% (inactive). Besides, the superoxide response (% of plate) in assay [3] is 93.4% (inactive). Also, in [4], the aptamer binding inhibition is -1% (inactive). Also, the response in [7] was 1.54% (inactive). In addition, the binding (% of control) in assay [8] is 144% (inactive). Besides, the efflux inhibition (fraction of control) in [9] is -0.35 (inactive). Besides, in assay [11], the differentiation response is -18% (inactive).

Compound `O=C(CCNNC(=O)c1ccncc1)NCc1ccccc1` returned a double positive events in assay [1] of 66.8%. For the same compound, in [1], the vesicle binding response is 184% (inactive). Besides, the figures for the inhibition in assay [2], in assay [6] and in [10] were 18.4% (inactive), 26.4% (inactive) and 5% (inactive), respectively. Besides, the superoxide response (% of plate) in assay [3] is 101% (inactive). In addition, the aptamer binding inhibition in [4] was -1% (inactive). For the same compound, in assay [7], the response was 1.75% (inactive). For the same compound, in assay [8], the binding (% of control) is 99% (inactive). The efflux inhibition (fraction of control) in assay [9] is 0.48 (active). The differentiation response in assay [11] is -24.4% (inactive).

For the compound `O=C(O)CCn1c(=S)n(CCC(=O)O)c2ccccc21`, the double positive events in assay [1] came out at 53.4%. Moreover, in assay [1], the vesicle binding response is 162% (inactive). Further, the inhibition is 8.15% (inactive) in [2], 4.52% (inactive) in [6] and 5% (inactive) in assay [10]. Besides, in assay [3], the superoxide response (% of plate) is 112% (inactive). Moreover, the aptamer binding inhibition in [4] was 4% (inactive). Also, the response in assay [7] was -0.83% (inactive). Further, the binding (% of control) in assay [8] is 101% (inactive). In [9], the efflux inhibition (fraction of control) was -0.05 (inactive). Also, in [11], the differentiation response was -6.66% (inactive).

`CC1(C)CC(=O)c2cc(O)ccc2O1`: the double positive events in [1] was determined as 61%. Also, the vesicle binding response in assay [1] is 199% (inactive). The inhibition was 13.8% (inactive) in assay [2], 10.6% (inactive) in assay [6] and 11% (inactive) in assay [10]. Further, the superoxide response (% of plate) in [3] is 95.8% (inactive). Further, in [4], the aptamer binding inhibition was 3% (inactive). For the same compound, the response in [7] is -2.03% (inactive). Moreover, in [8], the binding (% of control) was 107% (inactive). Also, the efflux inhibition (fraction of control) in assay [9] was -0.01 (inactive). Also, the differentiation response in assay [11] is -13.1% (inactive).

(Values after PubChem BioAssay.)
